Values without a mark were called inactive. Records with an inconclusive call do not appear. Activity calls are given as the source filed them. Unless noted, calls follow the shape of the dose curve; as a rule, active = well fitted curve in either direction with a large enough effect (not every such curve was filed as active); inconclusive = small, poorly fitted or top-dose-only effect, or another doubt; inactive = flat fitted curve, though single readings scatter.

System in the first experiment: not listed separately
Description: Stat Signaling Pathway (AID 446).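 Also: ME-180 cervical cancer cells given 40 pM IL-6 alongside compound; SIE-controlled beta-lactamase reporter measured as 460/530 nm FRET emission ratio.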 The settings on record: ME-180 SIE beta-lactamase reporter, IL-6 stimulated, 5 h; series mostly up to 17.2 µM. Put shortly: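 Reporter line: ME-180 cervical carcinoma, SIE-beta-lactamase. Treatment: compound with 40 pM IL-6, 5 hrs, 37 C, in low-serum OPTI-MEM with 10 mM HEPES pH 7.3. Detection: 460/530 nm fluorescence.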
For `O=C(c1cnccn1)N1CCC2(CC1)CN(Cc1ccncc1)C2`, the result was inactive.
On the same count and under the same terms, the value for `O=C(Oc1ccccc1)N1CCC2(CC1)CN(Cc1ccncc1)C2` was “inactive”; that for `CN1CCCC2(CCN(C(=O)c3ccco3)CC2)C1` was “inactive”.

The target in a further experiment is Glucocorticoid receptor (Homo sapiens) (UniProt P04150). Description: GR-GFP Redistribution (AID 450;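 active = compounds whose dose series gives a full or clear partial fitted curve of increased nuclear translocation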; also: potency is read from the fitted curve at half-maximal effect). The settings on record: U2OS GR-GFP nuclear translocation, laser cytometry, 2 h.
Chain of Glucocorticoid receptor (Homo sapiens) (P04150 whole entry, looked up): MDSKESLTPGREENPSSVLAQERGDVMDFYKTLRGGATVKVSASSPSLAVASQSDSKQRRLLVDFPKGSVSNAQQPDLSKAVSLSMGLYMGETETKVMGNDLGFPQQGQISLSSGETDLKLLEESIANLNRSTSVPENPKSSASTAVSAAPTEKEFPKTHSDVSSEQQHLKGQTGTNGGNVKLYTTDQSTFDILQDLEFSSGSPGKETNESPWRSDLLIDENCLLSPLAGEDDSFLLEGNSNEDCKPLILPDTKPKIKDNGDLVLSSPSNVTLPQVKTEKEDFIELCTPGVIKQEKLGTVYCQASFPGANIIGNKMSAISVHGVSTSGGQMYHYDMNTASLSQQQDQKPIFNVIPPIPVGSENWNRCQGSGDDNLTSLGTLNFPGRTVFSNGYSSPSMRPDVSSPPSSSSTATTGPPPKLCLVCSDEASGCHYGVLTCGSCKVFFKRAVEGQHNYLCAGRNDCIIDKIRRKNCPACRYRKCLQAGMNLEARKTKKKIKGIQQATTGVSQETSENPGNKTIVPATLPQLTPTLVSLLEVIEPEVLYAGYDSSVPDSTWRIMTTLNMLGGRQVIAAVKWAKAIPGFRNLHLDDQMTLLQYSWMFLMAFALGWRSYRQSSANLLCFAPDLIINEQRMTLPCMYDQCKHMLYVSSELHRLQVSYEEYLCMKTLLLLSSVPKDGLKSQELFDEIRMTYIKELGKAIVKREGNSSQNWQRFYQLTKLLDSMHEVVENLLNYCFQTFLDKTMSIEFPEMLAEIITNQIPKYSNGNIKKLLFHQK
On to `CCc1c(C(=O)OC)ncc2[nH]c3cc(OC)c(OC)cc3c12`, for which the Potency was more than 46 µM.
Take `O=C(O)C1=CCCN(CCOC(c2ccc(C(F)(F)F)cc2)c2ccc(C(F)(F)F)cc2)C1`: the Potency is more than 46 µM.
Still for that read-out and setting: the value for `Clc1ccccc1-c1cncnc1NCCc1cnc[nH]1` was more than 46 µM.

The next experiment shares this target. The experiment is described as follows: GR-EFC Redistribution (AID 451; calls by dose curve; also: potency is read from the fitted curve at half-maximal effect). To be noted: CHO-K1 GR-EFC translocation, beta-gal luminescence, 2 h. Summed up: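 CHO-K1 cells stably expressing nuclear-localized β-gal enzyme acceptor and GR fused C-terminally to the enzyme donor fragment; ligand-driven nuclear translocation restores β-gal by complementation. Compounds titrated up to 46 uM final, 2 h at 37 °C; luminescence read.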
`CS(=O)(=O)N1CCC2(CCCN(Cc3ccncc3)C2)CC1`: the Potency is more than 46 µM.
Same read-out and setting: the value for `c1ccc(CN2CC[C@@]3(CCCNC3)C2)cc1` was more than 46 µM.
The same measure, in the same setting: for `O=C(c1ccncc1)N1CCC[C@@]2(CCN(Cc3nccs3)C2)C1` the value was more than 46 µM.
Same read-out and setting: for `CCc1c(C(=O)OC)ncc2[nH]c3cc(OC)c(OC)cc3c12` the value was more than 46 µM; for `c1cc(CN2CC3(CCNCC3)C2)ccn1`, more than 46 µM; for `c1csc(CN2CC[C@@]3(CCCNC3)C2)n1`, more than 46 µM.
`COC(=O)N1CCC2(CCCN(C)C2)CC1`: the Potency is more than 46 µM.
`O=C(O)C1=CCCN(CCOC(c2ccc(C(F)(F)F)cc2)c2ccc(C(F)(F)F)cc2)C1`: the Potency is more than 46 µM.
Still for that read-out and setting: for `c1ccc(CN2CCC3(CCNCC3)CC2)cc1` the value was more than 46 µM; for `Cc1noc(C)c1C(=O)N1CCC2(CCCN(CC(C)C)C2)CC1`, more than 46 µM; for `CN1CC[C@@]2(CCCN(C(=O)c3ccncc3)C2)C1`, more than 46 µM.
Turning to `c1cnc(N2CCCC3(CCNCC3)C2)nc1`, the Potency was more than 46 µM.
Still for that read-out and setting: the value for `c1ccc(N2CC3(CCNCC3)C2)cc1` was more than 46 µM.
Still for that read-out and setting: the value for `Clc1ccccc1-c1cncnc1NCCc1cnc[nH]1` was more than 46 µM.
For the molecule `CN1CC[C@@]2(CCCN(C(=O)Oc3ccccc3)C2)C1`, the Potency is more than 46 µM.
Still for that read-out and setting: for `c1csc(CN2CCC3(CCNCC3)CC2)n1` the value was more than 46 µM; for `O=C(Nc1ccccc1)N1CC[C@@]2(CCCN(C(=O)Oc3ccccc3)C2)C1`, more than 46 µM.
`O=C(c1csnn1)N1CCC2(CC1)CN(Cc1ccncc1)C2`: the Potency is more than 46 µM.
Take `CC(C)NC(=O)N1CC[C@@]2(CCCNC2)C1`: the Potency is more than 46 µM.
The same measure, in the same setting: for `c1ccc(N2CC3(CCNCC3)C2)nc1` the value was more than 46 µM; for `CC(C)NC(=O)N1CCC2(CC1)CCN(C(=O)Oc1ccccc1)CC2`, more than 46 µM; for `CC(C)NC(=O)N1CCCC2(CCN(C(=O)Oc3ccccc3)CC2)C1`, more than 46 µM.
Turning to `CN1CCCC2(CCN(C(=O)Oc3ccccc3)CC2)C1`, the Potency was more than 46 µM.
On the same count and under the same terms, the value for `CC(C)CN1CCC2(CC1)CCN(S(C)(=O)=O)CC2` was more than 46 µM; that for `CN1CCCC2(CCN(C(=O)c3csnn3)CC2)C1` was more than 46 µM.
Take `CC(C)CN1CCCC2(CCN(C(=O)c3ccncc3)CC2)C1`: the Potency was more than 46 µM.
On the same count and under the same terms, for `O=C(c1ccco1)N1CCC[C@@]2(CCN(Cc3ccncc3)C2)C1` the value was more than 46 µM; for `O=C(Nc1ccccc1)N1CC2(CCN(C(=O)Oc3ccccc3)CC2)C1`, more than 46 µM; for `CC(C)CN1CC[C@@]2(CCCN(C(=O)c3ccncc3)C2)C1`, more than 46 µM.
As to `Cc1noc(C)c1C(=O)N1CCC[C@@]2(CCN(CC(C)C)C2)C1`, the Potency was more than 46 µM.
With `CC(C)CN1CC2(CCN(C(=O)Oc3ccccc3)CC2)C1`, the Potency was more than 46 µM.
For `O=C(Oc1ccccc1)N1CCC2(CCCN(Cc3ccccc3)C2)CC1`, the Potency is more than 46 µM.
On the same count and under the same terms, for `N#Cc1cccc(NC(=O)N2CC3(CCN(C(=O)Oc4ccccc4)CC3)C2)c1` the value was more than 46 µM; for `O=C(c1cnccn1)N1CCC2(CC1)CN(Cc1ccncc1)C2`, more than 46 µM.
On the same count and under the same terms, for `O=C(Oc1ccccc1)N1CCC2(CC1)CN(Cc1ccncc1)C2` the value was more than 46 µM; for `CN1CCCC2(CCN(C(=O)c3ccco3)CC2)C1`, more than 46 µM.
In the case of `O=C(Nc1cccc(F)c1)N1CC2(CCNCC2)C1`, the Potency is more than 46 µM.

Another experiment concerns the target Mitogen-activated protein kinase 10 (Mus musculus) (UniProt Q61831). The experiment is described as follows: JNK3 AlphaScreen Assay (AID 530).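 Also: kinase came from lysate of stimulated human HepG2 cells; signal reports phosphorylation of biotinylated GST-cJun 1-79 at Ser73 with 10 µM ATP.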 To be noted: JNK3 lysate, c-Jun phosphorylation; series mostly up to 57.1 µM. Put shortly:
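JNK3 came from HepG2 lysates pre-activated with IL-1beta and TNF-alpha and phosphorylated biotinylated GST-cJun (1-79) at 10 uM ATP, pH 7.6, room temperature. Compounds were titrated. AlphaScreen signal used anti-phospho-cJun (Ser73) antibody.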
(In general: In Alpha technology, singlet oxygen from a donor bead excites a nearby acceptor bead.)
For the molecule `CS(=O)(=O)N1CCC2(CCCN(Cc3ccncc3)C2)CC1`, the molecule was called inactive.
The same measure, in the same setting: for `c1ccc(CN2CC[C@@]3(CCCNC3)C2)cc1` the value was “inactive”; for `O=C(c1ccncc1)N1CCC[C@@]2(CCN(Cc3nccs3)C2)C1`, “inactive”.
Same read-out and setting: the value for `CCc1c(C(=O)OC)ncc2[nH]c3cc(OC)c(OC)cc3c12` was “inactive”; that for `c1cc(CN2CC3(CCNCC3)C2)ccn1` was “inactive”.
The same measure, in the same setting: for `c1csc(CN2CC[C@@]3(CCCNC3)C2)n1` the value was “inactive”.
For `c1ccc(CN2CCC3(CCNCC3)CC2)cc1`, the call was inactive.
For the molecule `Cc1noc(C)c1C(=O)N1CCC2(CCCN(CC(C)C)C2)CC1`, the outcome was inactive.
With `CN1CC[C@@]2(CCCN(C(=O)c3ccncc3)C2)C1`, the molecule was called inactive.
The same measure, in the same setting: for `c1cnc(N2CCCC3(CCNCC3)C2)nc1` the value was “inactive”; for `c1ccc(N2CC3(CCNCC3)C2)cc1`, “inactive”; for `Clc1ccccc1-c1cncnc1NCCc1cnc[nH]1`, “inactive”.
On the same count and under the same terms, the value for `CN1CC[C@@]2(CCCN(C(=O)Oc3ccccc3)C2)C1` was “inactive”.
In the case of `c1csc(CN2CCC3(CCNCC3)CC2)n1`, the molecule was called inactive.
The same measure, in the same setting: the value for `O=C(Nc1ccccc1)N1CC[C@@]2(CCCN(C(=O)Oc3ccccc3)C2)C1` was “inactive”; that for `O=C(c1csnn1)N1CCC2(CC1)CN(Cc1ccncc1)C2` was “inactive”.
The same measure, in the same setting: the value for `CC(C)NC(=O)N1CC[C@@]2(CCCNC2)C1` was “inactive”; that for `c1ccc(N2CC3(CCNCC3)C2)nc1` was “inactive”.
Still for that read-out and setting: for `CC(C)NC(=O)N1CCC2(CC1)CCN(C(=O)Oc1ccccc1)CC2` the value was “inactive”.
On to `CC(C)NC(=O)N1CCCC2(CCN(C(=O)Oc3ccccc3)CC2)C1`, for which the result was inactive.
As to `CN1CCCC2(CCN(C(=O)Oc3ccccc3)CC2)C1`, the molecule was called inactive.
On the same count and under the same terms, for `CC(C)CN1CCC2(CC1)CCN(S(C)(=O)=O)CC2` the value was “inactive”; for `CN1CCCC2(CCN(C(=O)c3csnn3)CC2)C1`, “inactive”; for `CC(C)CN1CCCC2(CCN(C(=O)c3ccncc3)CC2)C1`, “inactive”.
Still for that read-out and setting: for `O=C(c1ccco1)N1CCC[C@@]2(CCN(Cc3ccncc3)C2)C1` the value was “inactive”; for `O=C(Nc1ccccc1)N1CC2(CCN(C(=O)Oc3ccccc3)CC2)C1`, “inactive”.
With `CC(C)CN1CC[C@@]2(CCCN(C(=O)c3ccncc3)C2)C1`, the molecule was called inactive.
The same measure, in the same setting: the value for `Cc1noc(C)c1C(=O)N1CCC[C@@]2(CCN(CC(C)C)C2)C1` was “inactive”; that for `CC(C)CN1CC2(CCN(C(=O)Oc3ccccc3)CC2)C1` was “inactive”.
Still for that read-out and setting: the value for `O=C(Oc1ccccc1)N1CCC2(CCCN(Cc3ccccc3)C2)CC1` was “inactive”; that for `N#Cc1cccc(NC(=O)N2CC3(CCN(C(=O)Oc4ccccc4)CC3)C2)c1` was “inactive”.
Still for that read-out and setting: the value for `O=C(c1cnccn1)N1CCC2(CC1)CN(Cc1ccncc1)C2` was “inactive”; that for `O=C(Oc1ccccc1)N1CCC2(CC1)CN(Cc1ccncc1)C2` was “inactive”; that for `CN1CCCC2(CCN(C(=O)c3ccco3)CC2)C1` was “inactive”.
`O=C(Nc1cccc(F)c1)N1CC2(CCNCC2)C1`: the outcome was inactive.

The values are drawn from PubChem BioAssay (NCATS).
